Assay results reported in the supplement of paper PMC8728848.
About 410 targets per protein were measured; listed, in parts, are those with the strongest signals and a random draw of the rest.

Columns and labels:
Experiment in all cases: glycan array binding signal (z-score within array); higher = stronger binding
Conditions in all cases: glycan notation: IUPAC condensed, linker removed
[1] = biological target: Glc(a1-4)Glc
Procedure, shortened: (§1)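 Columns mapping to the same glycan were averaged after glycan names were converted to IUPAC-condensed notation. The data come from 3228 arrays in the Consortium for Functional Glycomics database, limited to those with an available protein sequence. Binding is reported as a within-array Z-score averaged across arrays of one protein sequence and across linkers.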

[2] = biological target: GlcA(b1-3)Gal
Procedure, shortened: as §1

[3] = biological target: GlcNAc(b1-2)Man(a1-3)[GlcNAc(b1-4)][GlcNAc(b1-2)Man(a1-6)]Man(b1-4)GlcNAc(b1-4)[Fuc(a1-6)]GlcNAc
Procedure, shortened: as §1

[4] = biological target: GlcNAc(b1-2)[GlcNAc(b1-4)]Man(a1-3)[GlcNAc(b1-4)][GlcNAc(b1-2)[GlcNAc(b1-6)]Man(a1-6)]Man(b1-4)GlcNAc(b1-4)GlcNAc
Procedure, shortened: as §1

[5] = biological target: GlcNAc(b1-3)Gal(b1-4)GlcNAc(b1-3)Gal(b1-4)GlcNAc(b1-3)Gal(b1-4)GlcNAc(b1-2)[GlcNAc(b1-3)Gal(b1-4)GlcNAc(b1-3)Gal(b1-4)GlcNAc(b1-3)Gal(b1-4)GlcNAc(b1-6)]Man(a1-6)[GlcNAc(b1-3)Gal(b1-4)GlcNAc(b1-3)Gal(b1-4)GlcNAc(b1-3)Gal(b1-4)GlcNAc(b1-2)Man(a1-3)]Man(b1-4)GlcNAc(b1-4)[Fuc(a1-6)]GlcNAc
Procedure, shortened: as §1

[6] = biological target: GlcNAc(b1-3)Gal(b1-4)GlcNAc(b1-3)[GlcNAc(b1-3)Gal(b1-4)GlcNAc(b1-3)]GalNAc
Procedure, shortened: as §1

[7] = biological target: GlcNAc(b1-3)Gal(b1-4)GlcNAc(b1-6)[Gal(b1-3)]GalNAc
Procedure, shortened: as §1

[8] = biological target: GlcNAc(b1-3)Man
Procedure, shortened: as §1

[9] = biological target: GlcNAc(b1-4)GlcNAc(b1-4)GlcNAc
Procedure, shortened: as §1

[10] = biological target: Kdn(a2-6)Gal(b1-4)GlcNAc
Procedure, shortened: as §1

[11] = biological target: Neu5Ac(a2-3)Gal(b1-3)GlcNAc(b1-3)Gal(b1-3)GlcNAc
Procedure, shortened: as §1

[12] = biological target: Neu5Ac(a2-3)Gal(b1-3)GlcNAc(b1-3)Gal(b1-4)GlcNAc
Procedure, shortened: as §1

[13] = biological target: Neu5Ac(a2-3)Gal(b1-3)[Fuc(a1-4)]GlcNAc(b1-3)Gal(b1-4)[Fuc(a1-3)]GlcNAc
Procedure, shortened: as §1

[14] = biological target: Neu5Ac(a2-3)Gal(b1-4)GlcNAc(b1-2)[Neu5Ac(a2-3)Gal(b1-4)GlcNAc(b1-6)]Man(a1-6)[Neu5Ac(a2-3)Gal(b1-4)GlcNAc(b1-2)Man(a1-3)]Man(b1-4)GlcNAc(b1-4)GlcNAc
Procedure, shortened: as §1

[15] = biological target: Neu5Ac(a2-3)Gal(b1-4)GlcNAc(b1-2)[Neu5Ac(a2-3)Gal(b1-4)GlcNAc(b1-6)]Man(a1-6)[Neu5Ac(a2-3)Gal(b1-4)GlcNAc(b1-2)Man(a1-3)][GlcNAc(b1-4)]Man(b1-4)GlcNAc(b1-4)GlcNAc
Procedure, shortened: as §1

[16] = biological target: Neu5Ac(a2-3)Gal(b1-4)GlcNAc(b1-3)Gal(b1-4)GlcNAc(b1-3)Gal(b1-4)GlcNAc
Procedure, shortened: as §1

[17] = biological target: Neu5Ac(a2-3)Gal(b1-4)GlcNAc(b1-6)GalNAc
Procedure, shortened: as §1

[18] = biological target: Neu5Ac(a2-3)Gal(b1-4)GlcNAc(b1-6)[Gal(b1-3)]GalNAc
Procedure, shortened: as §1

[19] = biological target: Neu5Ac(a2-6)Gal(b1-4)GlcNAc(b1-2)Man(a1-3)[Neu5Ac(a2-6)Gal(b1-4)GlcNAc(b1-2)Man(a1-6)]Man(b1-4)GlcNAc(b1-4)GlcNAc
Procedure, shortened: as §1

[20] = biological target: Neu5Ac(a2-6)Gal(b1-4)GlcNAc(b1-2)Man(a1-6)[Gal(b1-4)GlcNAc(b1-2)Man(a1-3)]Man(b1-4)GlcNAc(b1-4)GlcNAc
Procedure, shortened: as §1

[21] = biological target: Neu5Ac(a2-6)Gal(b1-4)GlcNAc(b1-3)Gal(b1-4)GlcNAc(b1-3)Gal(b1-4)GlcNAc(b1-2)Man(a1-3)[Neu5Ac(a2-6)Gal(b1-4)GlcNAc(b1-3)Gal(b1-4)GlcNAc(b1-3)Gal(b1-4)GlcNAc(b1-2)Man(a1-6)]GalNAc
Procedure, shortened: as §1

[22] = biological target: Neu5Ac(a2-6)Gal(b1-4)GlcNAc(b1-6)[Gal(b1-3)GlcNAc(b1-3)]Gal(b1-4)Glc
Procedure, shortened: as §1

[23] = biological target: Neu5Ac(a2-6)GalNAc(b1-4)GlcNAc6S
Procedure, shortened: as §1

[24] = biological target: Neu5Ac(a2-8)Neu5Ac(a2-3)Gal(b1-3)GalNAc(b1-4)[Neu5Ac(a2-3)]Gal(b1-4)Glc
Procedure, shortened: as §1

[25] = biological target: Neu5Ac(a2-8)Neu5Ac(a2-8)Neu5Ac(a2-3)[GalNAc(b1-4)]Gal(b1-4)Glc
Procedure, shortened: as §1

[26] = biological target: Neu5Ac9Ac(a2-6)Gal(b1-4)GlcNAc
Procedure, shortened: as §1

[27] = biological target: Neu5Gc(a2-6)Gal(b1-4)GlcNAc
Procedure, shortened: as §1

[28] = biological target: Neu5Gc(a2-8)Neu5Gc(a2-3)Gal(b1-4)GlcNAc(b1-3)Gal(b1-4)GlcNAc
Procedure, shortened: as §1

B1: Gal 4 (Mus musculus), P56470 (protein)
chain: MAYVPAPGYQPTYNPTLPYYQPIPGGLNVGMSVYIQGVASEHMKRFFVNFVVGQDPGSDVAFHFNPRFDGWDKVVFNTLQGGKWGSEERKRSMPFKKGAAFELVFIVLAEHYKVVVNGNPFYEYGHRLPLQMVTHLQVDGDLQLQSINFIGGQPLRPQGPPMMPPYPGPGHCHQQLNSLPTMEGPPTFNPPVPYFGRLQGGLTARRTIIIKGYVPPTGKSFAINFKVGSSGDIALHINPRMGNGTVVRNSLLNGSWGSEEKKITHNPFGPGQFFDLSIRCGLDRFKVYANGQHLFDFAHRLSAFQRVDTLEIQGDVTLSYVQI
- glycan array binding signal (z-score) [1]: -0.244
- glycan array binding signal (z-score) [2]: -0.24
- glycan array binding signal (z-score) [3]: -0.278
- glycan array binding signal (z-score) [4]: -0.23
- glycan array binding signal (z-score) [5]: -0.244
- glycan array binding signal (z-score) [6]: -0.255
- glycan array binding signal (z-score) [7]: -0.174
- glycan array binding signal (z-score) [8]: -0.218
- glycan array binding signal (z-score) [9]: -0.23
- glycan array binding signal (z-score) [10]: -0.242
- glycan array binding signal (z-score) [11]: 0.107
- glycan array binding signal (z-score) [12]: -0.205
- glycan array binding signal (z-score) [13]: -0.234
- glycan array binding signal (z-score) [14]: -0.196
- glycan array binding signal (z-score) [15]: -0.338
- glycan array binding signal (z-score) [16]: -0.231
- glycan array binding signal (z-score) [17]: -0.314
- glycan array binding signal (z-score) [18]: -0.228
- glycan array binding signal (z-score) [19]: -0.226
- glycan array binding signal (z-score) [20]: -0.196
- glycan array binding signal (z-score) [21]: -0.294
- glycan array binding signal (z-score) [22]: -0.295
- glycan array binding signal (z-score) [23]: -0.293
- glycan array binding signal (z-score) [24]: -0.247
- glycan array binding signal (z-score) [25]: -0.227
- glycan array binding signal (z-score) [26]: -0.232
- glycan array binding signal (z-score) [27]: -0.231
- glycan array binding signal (z-score) [28]: -0.309
